The values that follow come from PubChem BioAssay (Tox21).

Values joined by “and” are separate entries in the source; they are usually repeats but may differ in a detail not shown here. Identical values can stand only once. Results filed as inconclusive are left out. A structure can be active in one record and inactive in another. Active and inactive are the calls of the source. Unless noted, calls come from the whole dose curve; as a rule, active = well fitted curve in the direction sought with a large enough effect in the repeat runs; inconclusive = weak or mixed curves; inactive = no such curve, though single readings can be large; an effect the other way counts as inactive or inconclusive.

Experiment [1] is described as follows: qHTS assay to identify small molecule antagonists of the estrogen related receptor signaling pathway with the pleiotropic PPARgamma coactivator (PGC) from Tox21 10K library - cell viability counter screen (AID 1224840; active = well fitted cell-killing curve with a large enough effect in the repeat runs, not every such curve was filed as active; note: nearly all actives have a fitted effect of over 40% in size). The essentials:
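Fluorescence read-out of CellTiter-Fluor viability reagent, added after cells had been exposed to compound in DMSO for 17.5 h at 37 C; 30 min development at 37 C/5% CO2. Cells: PGC/ERR line, 2,000/well.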
For orientation: Quantitative high-throughput screening tests each substance at several concentrations.

Experiment [2] in a line: qHTS assay to identify small molecule antagonists of the estrogen related receptor signaling pathway with the pleiotropic PPARgamma coactivator (PGC) from Tox21 10K library (AID 1224841; call rule not given here; note: actives are mostly falling curves and most rising ones were filed inactive; nearly all actives have a fitted effect of over 50% in size; note: potency is the fitted concentration of half-maximal effect). The essentials: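 Luminescence read-out (One-Glo luciferase reagent, 30 min at room temperature) from PGC/ERR cells exposed to DMSO-dissolved test compounds for 18 h at 37 C; cells, 2,000 per well, had been preincubated 6 h before compound transfer.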

Experiment [3] addresses Thyrotropin receptor (Homo sapiens) (UniProt P16473). As to the kind of experiment: qHTS assay to identify small molecule agonists of the thyroid stimulating hormone receptor (TSHR) signaling pathway (AID 1224843; calls by dose curve; note: nearly all actives have a fitted effect of over 45% in size; note: potency is the fitted concentration of half-maximal effect). An outline of the steps:
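A cell-based cAMP HTRF format was run in TSHR-transfected HEK293 cells, 800 per well. Treatment: 30 min, room temperature. Detection: 1 h with labelled cAMP and anti-cAMP cryptate. Concentration-response over 15 points, three replicates.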

A short description of experiment [4]: qHTS assay to identify small molecule antagonists of the estrogen related receptor (ERR) signaling pathway from Tox21 library (AID 1224848). Note: nearly all actives have a fitted effect of over 50% in size. Note: potency is the fitted concentration of half-maximal effect. An outline of the steps:
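ERR cell line, 2,000 cells/well. 6 h settle, then compound (DMSO) added; 18 h at 37 C; ONE-Glo luminescence after 30 min RT.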

Experiment [5] can be described thus: qHTS RealTime-Glo MT Cell Viability Assay in HEK293 cells - 8 hour (AID 1224887). Note: nearly all actives have a fitted effect of over 50% in size. Note: potency is the fitted concentration of half-maximal effect. The essentials: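 Luminescence readout at each listed time point; HEK293, 600 cells/well, RealTime-Glo MT reagent added with cells; compounds pinned (23 nL in DMSO) after 5 h at 37 C; continuous culture at 37 C.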
The target of experiment [6] is Estrogen receptor (Homo sapiens) (UniProt P03372). As to the kind of experiment: qHTS assay to identify small molecule antagonists of the estrogen receptor alpha (ER-alpha) signaling pathway using the BG1 cell line in the presence of 0.1 nM 17-beta-estradiol (AID 1259244). Note: nearly all actives have a fitted effect of over 50% in size. Note: potency is the fitted concentration of half-maximal effect. The essentials: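 Luminescence after ONE-Glo (30 min, room temperature) measured ERE-luciferase activity in VM7Luc4E2 cells treated 22 h with compound and 0.1 nM final 17beta-estradiol as stimulator.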
Sequence of Estrogen receptor (Homo sapiens) (P03372 whole entry, looked up): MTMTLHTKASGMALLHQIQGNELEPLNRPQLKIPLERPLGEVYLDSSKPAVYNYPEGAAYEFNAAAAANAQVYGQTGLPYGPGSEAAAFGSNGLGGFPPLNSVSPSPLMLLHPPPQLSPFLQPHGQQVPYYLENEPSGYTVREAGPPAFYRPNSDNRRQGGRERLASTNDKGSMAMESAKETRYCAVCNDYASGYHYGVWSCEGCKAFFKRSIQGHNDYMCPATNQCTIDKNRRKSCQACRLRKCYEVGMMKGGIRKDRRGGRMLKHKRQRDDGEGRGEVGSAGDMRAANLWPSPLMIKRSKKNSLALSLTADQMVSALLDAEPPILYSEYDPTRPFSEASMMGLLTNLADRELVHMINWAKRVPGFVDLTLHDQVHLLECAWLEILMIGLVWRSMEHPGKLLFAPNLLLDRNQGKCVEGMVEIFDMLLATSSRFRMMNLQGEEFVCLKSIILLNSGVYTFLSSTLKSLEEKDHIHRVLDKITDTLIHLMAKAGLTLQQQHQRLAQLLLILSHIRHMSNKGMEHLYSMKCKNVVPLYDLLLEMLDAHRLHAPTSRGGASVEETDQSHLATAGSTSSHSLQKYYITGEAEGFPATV

For experiment [7], the target named is Estrogen receptor beta (Homo sapiens) (UniProt Q92731). In words: qHTS assay to identify small molecule agonists of the estrogen receptor beta (ER-beta) signaling pathway (AID 1259377; active = well fitted activation curve with a large enough effect in the signal ratio in the repeat runs, not every such curve was filed as active; the % refers to the signal ratio). An outline of the steps: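 Ratiometric beta-lactamase FRET read-out came after 2 h substrate loading at room temperature. It followed 16 h compound treatment at 37C of GripTite HEK293T cells carrying a UAS-bla reporter, plated in 2% charcoal-stripped FBS medium.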
Sequence of Estrogen receptor beta (Homo sapiens) (Q92731 whole entry, looked up): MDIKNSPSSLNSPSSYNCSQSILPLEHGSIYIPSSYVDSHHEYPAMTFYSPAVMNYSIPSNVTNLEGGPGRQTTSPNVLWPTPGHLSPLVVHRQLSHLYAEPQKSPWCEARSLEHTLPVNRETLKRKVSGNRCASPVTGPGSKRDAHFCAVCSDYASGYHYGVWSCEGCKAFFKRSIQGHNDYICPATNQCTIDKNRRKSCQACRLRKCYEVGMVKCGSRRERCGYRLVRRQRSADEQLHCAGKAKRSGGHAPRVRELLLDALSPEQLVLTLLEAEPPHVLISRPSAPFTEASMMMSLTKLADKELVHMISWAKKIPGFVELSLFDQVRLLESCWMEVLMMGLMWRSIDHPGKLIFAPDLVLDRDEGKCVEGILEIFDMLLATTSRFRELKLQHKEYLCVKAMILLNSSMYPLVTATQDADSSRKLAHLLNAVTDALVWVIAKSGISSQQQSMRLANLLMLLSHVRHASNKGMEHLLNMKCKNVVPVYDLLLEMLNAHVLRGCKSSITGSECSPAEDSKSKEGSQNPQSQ

Experiment [8] concerns the target Androgen receptor (Homo sapiens) (UniProt P10275). In words: qHTS assay to identify small molecule agonists of the androgen receptor (AR) signaling pathway in the presence of an antagonist (AID 1259381; calls by dose curve; note: nearly all actives have a fitted effect of over 15% in size). The essentials:
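Luciferase read-out (ONE-Glo, 30min room temperature) in MDA-kb2 MMTV-reporter cells; agonist mode run in presence of AR antagonist nilutamide, 3.0uM final. Compounds tested as 15-point series, 16hr exposure at 37C, 0% CO2.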

The target of experiment [9] is Thyrotropin receptor (Homo sapiens) (UniProt P16473). As to the kind of experiment: qHTS assay to identify small molecule antagonists of the thyroid stimulating hormone receptor (TSHR) signaling pathway (AID 1259385; calls by dose curve; note: nearly all actives have a fitted effect of over 20% in size). An outline of the steps:
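Antagonist mode: compound-treated TSHR-expressing HEK293 cells were stimulated with 1.5 ng/mL TSH (final) in presence of Ro20-1724 for 30 min at RT. HTRF cAMP detection after 1 h; each compound tested at 15 concentrations, triplicate.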

Experiment [10] in a line: qHTS assay to identify small molecule antagonists of the progesterone receptor (PR) signaling pathway - cell viability counter screen (AID 1346798). Note: nearly all actives have a fitted effect of over 50% in size. Note: potency is the fitted concentration of half-maximal effect. The essentials: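 Cytotoxicity read as CellTiter-Glo luminescence (30 min, room temperature) in the same wells as the beta-lactamase readout. HEK293T PR-UAS-bla cells in charcoal-stripped 2% FBS received compound and R5020, then 16 h at 37C, 5% CO2.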

The nature of experiment [11]: qHTS assay to identify small molecule agonists of the progesterone receptor (PR) signaling pathway - cell viability counter screen (AID 1346799; calls by dose curve; note: nearly all actives have a fitted effect of over 45% in size; note: potency is the fitted concentration of half-maximal effect). The essentials:
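Cytotoxicity measured by CellTiter-Glo luminescence (30 min, RT) in the same wells as the PR beta-lactamase agonist read. Those HEK293T cells had 16 h compound treatment at 37 C in 2% charcoal-stripped FBS medium.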

Experiment [12] deals with Thyrotropin-releasing hormone receptor (Homo sapiens) (UniProt P34981). In words: qHTS assay to identify small molecule antagonists of the thyrotropin-releasing hormone receptor (TRHR) signaling pathway (AID 1346877; active = well fitted inhibition curve with a large enough effect in the repeat runs, not every such curve was filed as active; note: series mostly up to about 51 µM). An outline of the steps: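 HEK293/TRHR cells, 18 h, 37 °C; Ca2+ dye 2 h; cpd 5 min RT; TRH 1 nM final; fluorescence read 3 min, 1 s intervals; 15 concs, triplicate.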
Sequence of Thyrotropin-releasing hormone receptor (Homo sapiens) (P34981 whole entry, looked up): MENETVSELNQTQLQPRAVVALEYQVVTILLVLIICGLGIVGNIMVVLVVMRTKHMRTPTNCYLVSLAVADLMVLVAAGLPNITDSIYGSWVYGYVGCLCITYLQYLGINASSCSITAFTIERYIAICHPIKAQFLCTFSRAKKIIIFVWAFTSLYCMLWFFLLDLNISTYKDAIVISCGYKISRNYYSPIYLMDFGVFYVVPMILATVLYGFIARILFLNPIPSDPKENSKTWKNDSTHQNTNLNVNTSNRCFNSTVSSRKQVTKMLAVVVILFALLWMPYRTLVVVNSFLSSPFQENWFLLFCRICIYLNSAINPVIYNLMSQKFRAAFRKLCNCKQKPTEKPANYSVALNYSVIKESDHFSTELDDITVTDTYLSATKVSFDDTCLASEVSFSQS

A short description of experiment [13]: qHTS assay to test for compound auto fluorescence at 460 nm (blue) in HEK293 cell free culture (AID 720681). The essentials:
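Blue fluorescence (Ex 405/Em 460 nm, triamterene-equivalent) was read immediately after pin transfer of compound or DMSO into medium (DMEM, 10% FBS) without cells.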

The nature of experiment [14]: qHTS assay to test for compound auto fluorescence at 535 nm (green) in HepG2 cell free culture (AID 720686).
Experiment [15] is described as follows: qHTS assay for identifying genotoxic compounds that show differential cytotoxicity against isogenic chicken DT40 cell lines with known DNA damage response pathways - Rev3 mutant cell line (AID 743014). Note: nearly all actives have a fitted effect of over 55% in size. Note: potency is the fitted concentration of half-maximal effect.
Experiment [16] can be described thus: qHTS assay to identify small molecule antagonists of the farnesoid-X-receptor (FXR) signaling pathway - cell viability counter screen (AID 743221; active = well fitted cell-killing curve with a large enough effect in the repeat runs, not every such curve was filed as active; note: nearly all actives have a fitted effect of over 50% in size; note: potency is the fitted concentration of half-maximal effect). The essentials:
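Cytotoxicity counter screen run in the FXR-bla reporter wells: HEK 293T cells exposed to compound with 50 uM (final) chenodeoxycholic acid for 16 h, 37 C, then viability measured by CellTiter-Glo luminescence after 30 min, room temperature.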

The nature of experiment [17]: qHTS assay to test for compound auto fluorescence at 590 nm (red) in HepG2 cells (AID 720674). The essentials: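 1 hr compound incubation on HepG2 cells, 37 C, 5% CO2; plate read ex 540 nm / em 590 nm; intensities reported as Rose Bengal sodium equivalents.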
Experiment [18] is described as follows: qHTS assay to test for compound auto fluorescence at 460 nm (blue) in HEK293 cells (AID 720678). An outline of the steps:
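Triamterene serves as the blue fluorophore standard. Compound signal at 405/460 nm is read in HEK293 wells (2,000 cells, 10% dialyzed FBS) after overnight treatment at 37C.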

Experiment [19] can be described thus: qHTS assay for identifying genotoxic compounds that show differential cytotoxicity against isogenic chicken DT40 cell lines with known DNA damage response pathways - Rad54/Ku70 mutant cell line (AID 743015). Note: nearly all actives have a fitted effect of over 60% in size. Note: potency is the fitted concentration of half-maximal effect.
Experiment [20] is described as follows: qHTS assay to identify small molecule antagonists of the thyroid receptor (TR) signaling pathway (AID 743065). Note: potency is the fitted concentration of half-maximal effect; nearly all actives have a fitted effect of over 55% in size. An outline of the steps: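 Antagonism measured as loss of luciferase signal in GH3 cells stably carrying a TRE-luciferase reporter, co-treated with compound and T3 (1 nM final) for 23.5 h at 37 C. Viability was read in the same well by CellTiter-Fluor.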

Sequence of Thyrotropin receptor (Homo sapiens) (P16473 whole entry, looked up): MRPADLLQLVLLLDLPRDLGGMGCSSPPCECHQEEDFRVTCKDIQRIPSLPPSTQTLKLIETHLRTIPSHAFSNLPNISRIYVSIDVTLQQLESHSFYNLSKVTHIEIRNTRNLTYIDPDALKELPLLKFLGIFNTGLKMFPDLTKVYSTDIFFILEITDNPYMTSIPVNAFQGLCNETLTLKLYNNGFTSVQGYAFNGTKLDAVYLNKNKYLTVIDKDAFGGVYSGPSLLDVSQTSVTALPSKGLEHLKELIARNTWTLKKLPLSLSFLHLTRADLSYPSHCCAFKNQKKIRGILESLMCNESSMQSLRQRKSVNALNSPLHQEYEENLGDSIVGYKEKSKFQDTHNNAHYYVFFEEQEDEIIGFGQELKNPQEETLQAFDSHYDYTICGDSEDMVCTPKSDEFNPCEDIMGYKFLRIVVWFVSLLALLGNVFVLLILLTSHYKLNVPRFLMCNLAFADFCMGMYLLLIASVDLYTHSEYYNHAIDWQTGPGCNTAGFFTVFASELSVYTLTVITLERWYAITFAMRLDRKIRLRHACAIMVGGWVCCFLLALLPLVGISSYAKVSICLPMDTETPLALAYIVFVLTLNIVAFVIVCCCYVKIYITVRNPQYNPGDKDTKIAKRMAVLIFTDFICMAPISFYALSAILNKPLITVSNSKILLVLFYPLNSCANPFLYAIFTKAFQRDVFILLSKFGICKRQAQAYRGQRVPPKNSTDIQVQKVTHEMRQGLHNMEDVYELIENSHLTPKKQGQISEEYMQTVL
Sequence of Androgen receptor (Homo sapiens) (P10275 whole entry, looked up): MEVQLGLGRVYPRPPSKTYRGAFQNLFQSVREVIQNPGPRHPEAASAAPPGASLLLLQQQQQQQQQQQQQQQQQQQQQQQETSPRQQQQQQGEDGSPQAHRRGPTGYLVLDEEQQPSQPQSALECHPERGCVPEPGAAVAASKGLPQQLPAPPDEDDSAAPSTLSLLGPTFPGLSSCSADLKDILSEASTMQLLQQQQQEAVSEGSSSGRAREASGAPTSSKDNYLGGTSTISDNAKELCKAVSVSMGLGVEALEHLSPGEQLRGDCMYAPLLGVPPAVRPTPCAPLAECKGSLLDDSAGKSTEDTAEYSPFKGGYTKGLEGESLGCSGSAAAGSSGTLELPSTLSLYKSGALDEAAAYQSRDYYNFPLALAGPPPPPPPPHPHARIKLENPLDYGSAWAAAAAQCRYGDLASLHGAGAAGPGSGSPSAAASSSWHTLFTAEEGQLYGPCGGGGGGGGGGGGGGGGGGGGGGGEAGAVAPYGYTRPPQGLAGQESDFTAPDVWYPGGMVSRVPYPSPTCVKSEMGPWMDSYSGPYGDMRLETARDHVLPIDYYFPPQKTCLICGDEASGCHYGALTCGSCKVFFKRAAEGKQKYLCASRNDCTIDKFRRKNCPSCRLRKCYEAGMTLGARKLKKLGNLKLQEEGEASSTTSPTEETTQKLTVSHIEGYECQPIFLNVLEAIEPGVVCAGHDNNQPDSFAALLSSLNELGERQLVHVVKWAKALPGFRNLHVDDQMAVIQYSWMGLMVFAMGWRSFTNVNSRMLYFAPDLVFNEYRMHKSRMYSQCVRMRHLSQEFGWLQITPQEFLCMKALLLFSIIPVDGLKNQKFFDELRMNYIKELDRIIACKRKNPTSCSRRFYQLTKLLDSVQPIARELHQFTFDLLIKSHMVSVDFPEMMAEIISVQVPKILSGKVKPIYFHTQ

Take `CCN(CC)C(=O)Cl`: the Potency result in experiment [1], in [2], in experiment [3], in experiment [4], in [5] and in experiment [6] was “inactive” in each case. In addition, the Potency result in experiment [8], in experiment [9], in [10] and in experiment [11] was “inactive” each time. For the same molecule, the result in [7] and in experiment [12] was inactive.
As for `Cc1cccc([N+](=O)[O-])c1C`, the outcome in experiment [7] was inactive.
Consider `CC(C)(C)OCC1CO1` (stereo not drawn), for which the Potency result in experiment [9] is “inactive”.
With `Oc1ccc(Cl)cc1Cc1cc(Cl)ccc1O`, the Potency entry in experiment [3] was “inactive”.
For the molecule `OC(Cc1ccccc1Cl)(Cn1[nH]cnc1=S)C1(Cl)CC1` (stereo not drawn), the Potency result in experiment [3], in experiment [8], in experiment [9] and in [10] was “inactive” each time. Besides, the molecule was called inactive in experiment [12].
Take `Brc1ccc(Br)c(Br)c1`: the result in experiment [7] was inactive.
Regarding `Cc1cc(C(C)(C)c2ccc(O)c(C)c2)ccc1O`, the Potency result in experiment [13], in experiment [14], in experiment [15], in experiment [16], in experiment [8] and in [9] was “inactive” throughout. Besides, the Potency in [2] is 9.23 µM (active); in [3], 46.2 µM (active); in experiment [4], 26 µM (active); in experiment [5], 23.4 µM (active).
As for `ClC1=C(Cl)[C@]2(Cl)[C@@H]3[C@@H](Cl)[C@H]4O[C@H]4[C@@H]3C1(Cl)C2(Cl)Cl`, the molecule was called inactive in experiment [17] and in experiment [7]. For the same molecule, the Potency result in experiment [18], in [16], in experiment [2] and in experiment [10] was “inactive” each time. Besides, the figures for the Potency in experiment [15], in [19] and in experiment [20] were 34.4 µM (active), 61.1 µM (active) and 54.5 µM (active), respectively.
On to `c1ccc2c(c1)Sc1ccccc1N2CC1CN2CCC1CC2` (stereo not drawn), for which the Potency entry in experiment [18], in experiment [13], in experiment [14] and in [2] was “inactive” each time. In addition, the Potency in [15] is 11.9 µM (active); in experiment [19], 8.41 µM (active); in [16] it was 18.8 µM (active); in experiment [10], 21.1 µM (active); in experiment [11] it was 13.3 µM (active).
Take `Cc1cccc(C)c1[N+](=O)[O-]`: the molecule was classed as inactive in experiment [7].
In the case of `Clc1ccccc1-c1ccccc1Cl`, the Potency entry in experiment [18], in experiment [13], in experiment [14], in experiment [15], in experiment [19] and in experiment [16] was “inactive” each time. The Potency entry in [1] and in experiment [11] was “inactive” throughout.
With `Nc1cccc([N+](=O)[O-])c1`, the molecule was classed as inactive in experiment [7].
Turning to `CCOC(=O)C(O)(c1ccc(Cl)cc1)c1ccc(Cl)cc1`, the call in experiment [17], in experiment [7] and in experiment [12] was inactive. The Potency result in experiment [18], in experiment [13], in [14], in experiment [8] and in experiment [10] was “inactive” each time. Also, the Potency is 2.19 µM (active) and 24.3 µM (active) in experiment [15]; 3.9 µM (active) and 17.2 µM (active) in experiment [19]; 4.91 µM (active) and 61.1 µM (active) in experiment [20]; 44.1 µM (active) and inactive in experiment [16]; 22.1 µM (active) in experiment [5]; 61.1 µM (active) in [6].
